For this assay, the system named is PPARgamma LBD (GAL4 fusion). Nature of the assay: luciferase reporter transactivation, fold of solvent control; higher = stronger receptor activation. The conditions noted are these: HEK293T, exposure time: 24 h. On the procedure:
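HEK293T cells were transiently transfected with a GAL4-DBD fused to the ligand-binding domain of a human nuclear receptor (PPARα, PPARγ, PPARδ, FXR, LXRα, PXR, RARα or CAR), the GAL4-(UAS)5-TK firefly luciferase reporter and a Renilla luciferase normalisation plasmid. Cells were exposed to compound for 24 h in 0.5% DMSO. Firefly/Renilla luciferase was expressed as fold of the solvent control (=1). Values are the mean of 2-3 biological replicates; receptor agonists were used as positive controls.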

As for `NS(=O)(=O)C(F)(F)C(F)(F)C(F)(F)C(F)(F)C(F)(F)C(F)(F)C(F)(F)C(F)(F)F` [perfluorooctane sulfonamide], the luciferase reporter transactivation came to 0.722 (concentration: 1 µM); 1.1 (concentration: 2.5 µM); 1.08 (concentration: 5 µM); 1.01 (concentration: 10 µM); 1.18 (concentration: 100 µM).

Consider `O=C(O)C(F)(F)C(F)(F)F` [perfluoropropanoic acid], for which the luciferase reporter transactivation stood at 1.14 (concentration: 1 µM); 1.11 (concentration: 5 µM); 1.23 (concentration: 10 µM); 1.18 (concentration: 25 µM); 1.29 (concentration: 50 µM); 1.32 (concentration: 100 µM). Moreover, the luciferase reporter transactivation worked out at 1.27 (concentration: 250 µM) and 1.33 (concentration: 500 µM).

The record behind these values is the supplement of paper PMC11402862.
